Holding throughout (experiment): DAPPL (digital affinity profiling via proximity ligation, sequencing); 10 mM Tris-HCl pH 7.5, 50 mM NaCl, 1 mM DTT, 4% glycerol, room temperature, 30 min; GST-TFs on glutathione beads, 16-mer random dsDNA library, 0.1% formaldehyde crosslink after washing; high values mean tight binding
Conditions in all cases: protein: recombinant; tags: N-terminal GST; dsDNA, one strand shown

One experiment concerns the target T1, ERF (Homo sapiens, UniProt P50548 1-548).
T1 sequence: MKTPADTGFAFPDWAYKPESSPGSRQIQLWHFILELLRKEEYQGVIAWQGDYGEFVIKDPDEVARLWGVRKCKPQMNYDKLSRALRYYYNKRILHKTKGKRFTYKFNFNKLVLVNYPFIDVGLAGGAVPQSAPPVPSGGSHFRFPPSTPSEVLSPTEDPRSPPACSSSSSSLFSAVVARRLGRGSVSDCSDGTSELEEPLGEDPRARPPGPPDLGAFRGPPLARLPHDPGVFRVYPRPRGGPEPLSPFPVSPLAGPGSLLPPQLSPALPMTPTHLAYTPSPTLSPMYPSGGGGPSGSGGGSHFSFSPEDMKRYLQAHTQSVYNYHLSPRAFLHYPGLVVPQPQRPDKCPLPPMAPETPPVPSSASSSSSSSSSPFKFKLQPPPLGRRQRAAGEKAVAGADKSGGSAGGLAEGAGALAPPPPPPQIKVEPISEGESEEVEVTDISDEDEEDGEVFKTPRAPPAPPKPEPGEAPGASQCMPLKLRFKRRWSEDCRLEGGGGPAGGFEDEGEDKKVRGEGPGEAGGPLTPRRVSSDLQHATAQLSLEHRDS
The procedure, abridged: (§1)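 Sequencing on an Illumina NextSeq500 followed washing, crosslinking with 0.1% formaldehyde, proximity ligation (BsaI/T4 ligase, 1 h, 37 °C) and PCR amplification of pools that had been incubated for 30 min at room temperature with 200 nmole of a random double-stranded 16-mer DNA library in Tris/NaCl/DTT/glycerol buffer. Each pool held DNA-barcoded human transcription factors, expressed in yeast as GST fusions and captured on glutathione beads, plus a tag-only sample. Binding signal is a hexamer's read frequency for a factor divided by its frequency in the tag-only sample.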

The next experiment has as its target T2, ETV3L (Homo sapiens, UniProt Q6ZN32 1-361).
T2 sequence: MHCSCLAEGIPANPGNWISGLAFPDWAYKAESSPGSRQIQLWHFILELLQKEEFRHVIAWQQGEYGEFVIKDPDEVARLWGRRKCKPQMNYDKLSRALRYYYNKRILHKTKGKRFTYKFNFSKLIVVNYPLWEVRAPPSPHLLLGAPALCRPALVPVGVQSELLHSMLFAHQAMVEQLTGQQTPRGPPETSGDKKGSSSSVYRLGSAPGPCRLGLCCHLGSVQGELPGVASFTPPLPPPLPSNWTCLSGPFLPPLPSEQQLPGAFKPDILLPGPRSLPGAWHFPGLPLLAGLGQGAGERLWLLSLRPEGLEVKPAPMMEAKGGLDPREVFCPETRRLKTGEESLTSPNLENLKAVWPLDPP
The procedure, abridged:
as §1

Another experiment deals with T3, ETS2 (Homo sapiens, UniProt P15036 1-469).
T3 sequence: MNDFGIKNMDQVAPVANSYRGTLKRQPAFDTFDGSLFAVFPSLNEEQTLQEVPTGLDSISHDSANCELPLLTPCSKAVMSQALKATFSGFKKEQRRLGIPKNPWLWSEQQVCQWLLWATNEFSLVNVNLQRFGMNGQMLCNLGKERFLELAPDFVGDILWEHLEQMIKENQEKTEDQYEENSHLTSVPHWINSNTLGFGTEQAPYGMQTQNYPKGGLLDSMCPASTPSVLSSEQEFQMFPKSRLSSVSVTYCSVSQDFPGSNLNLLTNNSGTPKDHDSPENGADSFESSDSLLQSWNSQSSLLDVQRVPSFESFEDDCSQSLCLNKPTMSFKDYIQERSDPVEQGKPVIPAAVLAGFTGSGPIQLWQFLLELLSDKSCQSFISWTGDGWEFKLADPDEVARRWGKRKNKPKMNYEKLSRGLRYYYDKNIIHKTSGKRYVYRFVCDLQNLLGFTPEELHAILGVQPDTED
In short, it runs like this:
as §1

The target in another experiment is T4, SPDEF (Homo sapiens, UniProt O95238 1-335).
T4 sequence: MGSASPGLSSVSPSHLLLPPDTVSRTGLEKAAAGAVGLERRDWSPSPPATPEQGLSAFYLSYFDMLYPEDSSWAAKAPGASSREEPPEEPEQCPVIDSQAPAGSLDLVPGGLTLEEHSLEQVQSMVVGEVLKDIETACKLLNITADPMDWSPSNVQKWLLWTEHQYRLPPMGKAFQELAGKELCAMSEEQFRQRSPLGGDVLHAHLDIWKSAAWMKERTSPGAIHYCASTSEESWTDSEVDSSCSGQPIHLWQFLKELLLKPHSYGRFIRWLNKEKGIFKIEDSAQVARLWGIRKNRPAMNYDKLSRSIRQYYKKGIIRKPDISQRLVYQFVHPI
The procedure, abridged:
as §1

The next experiment deals with T5, ETV7 (Homo sapiens, UniProt Q9Y603 1-341).
T5 sequence: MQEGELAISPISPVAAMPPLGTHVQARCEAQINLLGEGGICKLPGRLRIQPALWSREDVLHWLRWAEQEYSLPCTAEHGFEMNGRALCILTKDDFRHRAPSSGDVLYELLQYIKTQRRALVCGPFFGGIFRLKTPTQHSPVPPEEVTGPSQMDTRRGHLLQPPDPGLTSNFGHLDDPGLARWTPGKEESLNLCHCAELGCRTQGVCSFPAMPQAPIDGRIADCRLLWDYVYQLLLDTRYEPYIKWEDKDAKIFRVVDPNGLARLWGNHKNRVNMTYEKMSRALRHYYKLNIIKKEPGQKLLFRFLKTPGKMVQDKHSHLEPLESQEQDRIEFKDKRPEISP
In short, it runs like this:
as §1

For the next experiment, the target named is T6, ELF5 (Homo sapiens, UniProt Q9UKW6-2 1-255).
T6 sequence: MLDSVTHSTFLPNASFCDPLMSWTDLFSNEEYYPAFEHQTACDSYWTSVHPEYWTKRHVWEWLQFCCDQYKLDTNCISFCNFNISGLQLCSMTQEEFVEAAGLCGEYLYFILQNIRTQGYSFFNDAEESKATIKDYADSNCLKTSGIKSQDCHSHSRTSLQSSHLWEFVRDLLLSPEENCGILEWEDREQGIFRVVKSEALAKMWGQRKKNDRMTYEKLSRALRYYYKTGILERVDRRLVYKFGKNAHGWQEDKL
In short, it runs like this: as §1

The target in the next experiment is T7, ETV3 (Homo sapiens, UniProt P41162-2 1-143).
T7 sequence: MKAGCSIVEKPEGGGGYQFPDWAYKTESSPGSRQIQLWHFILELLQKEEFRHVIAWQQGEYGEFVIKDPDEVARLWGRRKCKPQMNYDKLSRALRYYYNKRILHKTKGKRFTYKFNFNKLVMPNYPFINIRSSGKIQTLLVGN
In short, it runs like this:
as §1

The target of another experiment is ETV6 (Homo sapiens, UniProt P41212 1-452). The procedure, abridged: as §1

Binding signal data for seven sequences are collected here from PMC7862700, “An all-to-all approach to the identification of sequence-specific readers for epigenetic DNA modifications on cytosine”.

Chain of ETV6 (P41212 whole entry): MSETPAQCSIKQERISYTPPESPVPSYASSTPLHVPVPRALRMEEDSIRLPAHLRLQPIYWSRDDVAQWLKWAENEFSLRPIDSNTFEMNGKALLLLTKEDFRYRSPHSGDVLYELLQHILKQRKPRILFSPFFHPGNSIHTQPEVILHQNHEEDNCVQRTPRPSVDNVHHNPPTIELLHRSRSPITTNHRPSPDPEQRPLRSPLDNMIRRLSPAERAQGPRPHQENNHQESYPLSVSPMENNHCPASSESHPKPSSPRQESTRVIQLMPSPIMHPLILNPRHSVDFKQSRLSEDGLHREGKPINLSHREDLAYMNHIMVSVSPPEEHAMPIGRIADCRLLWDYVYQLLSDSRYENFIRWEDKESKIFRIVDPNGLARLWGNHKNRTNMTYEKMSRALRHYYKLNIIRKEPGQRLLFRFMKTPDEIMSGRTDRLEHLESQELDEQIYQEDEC

With AAGTTA, the binding signal with ERF is 1.24 fold enrichment (6-mer frequency, TF over GST control); with ETV3L it was 1.18 fold enrichment (6-mer frequency, TF over GST control); with ETS2, 1.24 fold enrichment (6-mer frequency, TF over GST control); in the experiment with SPDEF, 1.08 fold enrichment (6-mer frequency, TF over GST control); with ETV7 it was 1.21 fold enrichment (6-mer frequency, TF over GST control); with ELF5, 1.21 fold enrichment (6-mer frequency, TF over GST control). Also, the binding signal was 1.19 fold enrichment (6-mer frequency, TF over GST control) with ETV3 and 1.3 fold enrichment (6-mer frequency, TF over GST control) in the experiment with ETV6.
In the case of ATAATA, the binding signal with ERF was 1.32 fold enrichment (6-mer frequency, TF over GST control); in the experiment with ETV3L it was 1.14 fold enrichment (6-mer frequency, TF over GST control); with ETS2 it was 1.2 fold enrichment (6-mer frequency, TF over GST control); with SPDEF, 1.15 fold enrichment (6-mer frequency, TF over GST control); with ETV7, 1.14 fold enrichment (6-mer frequency, TF over GST control); in the experiment with ELF5, 1.17 fold enrichment (6-mer frequency, TF over GST control). The binding signal in the experiment with ETV3 is 1.2 fold enrichment (6-mer frequency, TF over GST control); with ETV6, 1.2 fold enrichment (6-mer frequency, TF over GST control).
In the case of TCTTGT, the binding signal with ERF was 1.68 fold enrichment (6-mer frequency, TF over GST control); in the experiment with ETV3L, 1.61 fold enrichment (6-mer frequency, TF over GST control); with ETS2, 1.47 fold enrichment (6-mer frequency, TF over GST control); with SPDEF, 1.57 fold enrichment (6-mer frequency, TF over GST control); in the experiment with ETV7, 1.57 fold enrichment (6-mer frequency, TF over GST control); with ELF5 it was 1.42 fold enrichment (6-mer frequency, TF over GST control). The binding signal in the experiment with ETV3 was 1.5 fold enrichment (6-mer frequency, TF over GST control); in the experiment with ETV6, 1.48 fold enrichment (6-mer frequency, TF over GST control).
As for AGCTCC, the binding signal is 1.24 fold enrichment (6-mer frequency, TF over GST control) with ERF; 1.25 fold enrichment (6-mer frequency, TF over GST control) in the experiment with ETV3L; 1.33 fold enrichment (6-mer frequency, TF over GST control) in the experiment with ETS2; 1.4 fold enrichment (6-mer frequency, TF over GST control) with SPDEF; 1.17 fold enrichment (6-mer frequency, TF over GST control) in the experiment with ETV7; 1.2 fold enrichment (6-mer frequency, TF over GST control) with ELF5. Further, the binding signal with ETV3 is 1.22 fold enrichment (6-mer frequency, TF over GST control); in the experiment with ETV6 it was 1.32 fold enrichment (6-mer frequency, TF over GST control).
Turning to ATAAAA, the binding signal is 1.13 fold enrichment (6-mer frequency, TF over GST control) with ERF; 1.15 fold enrichment (6-mer frequency, TF over GST control) in the experiment with ETV3L; 1.17 fold enrichment (6-mer frequency, TF over GST control) with ETS2; 1.12 fold enrichment (6-mer frequency, TF over GST control) with SPDEF; 1.1 fold enrichment (6-mer frequency, TF over GST control) with ETV7; 1.11 fold enrichment (6-mer frequency, TF over GST control) with ELF5. Moreover, the binding signal was 1.15 fold enrichment (6-mer frequency, TF over GST control) with ETV3 and 1.16 fold enrichment (6-mer frequency, TF over GST control) with ETV6.
In the case of TAAAAC, the binding signal in the experiment with ERF is 1.22 fold enrichment (6-mer frequency, TF over GST control); in the experiment with ETV3L, 1.2 fold enrichment (6-mer frequency, TF over GST control); with ETS2 it was 1.15 fold enrichment (6-mer frequency, TF over GST control); in the experiment with SPDEF it was 1.18 fold enrichment (6-mer frequency, TF over GST control); with ETV7 it was 1.27 fold enrichment (6-mer frequency, TF over GST control); with ELF5 it was 1.12 fold enrichment (6-mer frequency, TF over GST control). In addition, the binding signal in the experiment with ETV3 is 1.24 fold enrichment (6-mer frequency, TF over GST control); with ETV6, 1.16 fold enrichment (6-mer frequency, TF over GST control).
Regarding CCTACG, the binding signal was 1.37 fold enrichment (6-mer frequency, TF over GST control) in the experiment with ERF; 1.59 fold enrichment (6-mer frequency, TF over GST control) in the experiment with ETV3L; 1.35 fold enrichment (6-mer frequency, TF over GST control) in the experiment with ETS2; 1.41 fold enrichment (6-mer frequency, TF over GST control) with SPDEF; 1.49 fold enrichment (6-mer frequency, TF over GST control) with ETV7; 1.43 fold enrichment (6-mer frequency, TF over GST control) with ELF5. The binding signal was 1.38 fold enrichment (6-mer frequency, TF over GST control) with ETV3 and 1.61 fold enrichment (6-mer frequency, TF over GST control) with ETV6.
